# Assay results published in PubChem BioAssay AID1839 (Johns Hopkins Ion Channel Center, 2009).
# In all, about 2,400 compounds went through this assay and about 220 (9.2%) were called active. Shown is part of a subset that was picked to be rich in actives. Unmarked numbers belong to inactive results.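 How the source made its calls: active means signal change above the mean of dofetilide-free buffer controls plus 3 SD, so a positive margin; inactive means the rest.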
# Experiment: thallium signal changes without hERG – cell-based, CHO-K1 parental line, FluxOR thallium flux, counter-screen for hERG block protection project, confirmation (AID 1839);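 further: compounds applied alone with no dofetilide to cells lacking hERG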
# Conditions: CHO-K1 parental cells, FluxOR thallium flux fluorescence; at 10 µM
row,SMILES,"signal change vs control minus 3*SD hit threshold (margin above threshold, higher = more increase)"
1,COc1cccc(C(=O)NNC(=O)C(=O)Nc2cccc(Cl)c2C)c1,-6.7%
2,O=C(NC(=S)N1CCc2ccccc21)c1ccccc1,-2.8%
3,O=C(NC(=S)Nc1nc(-c2ccc(Br)cc2)cs1)c1ccco1,-20.8%
4,Cc1cccc(/N=C/c2sc3ccccc3c2O)n1,-19.2%
5,CNC(=O)c1ccc(NC(=O)CN2c3cccc4cccc(c34)S2(=O)=O)cc1,-22%
6,CC(C)Nc1nc(SCC(N)=O)nc(N2CCOCC2)n1,-27.8%
7,O=C(Nc1ccc(Cl)cc1)Nn1cnnc1,-19.6%
8,O=C(NC(=S)Nc1ccc(N2CCCCC2)cc1)c1cccs1,-2.8%
9,CC(C)(C)C1(O)CC(C(F)(F)F)=NN1C(=O)Cc1ccc([N+](=O)[O-])cc1 (stereo unspecified),-27%
10,O=[N+]([O-])c1cccc(/C=C/c2nc(C=Nc3ccccc3)c(O)o2)c1,-34.1%
11,Cc1ccccc1OC(=O)n1c(=S)oc2cc(Cl)ccc21,-25.4%
12,COc1ccc(C(CC(=O)O)NC(=O)C(c2ccccc2)c2ccccc2)cc1 (stereo unspecified),-32.8%
13,CCOC(=S)NC(=O)c1sc2ccccc2c1Cl,3% (active)
14,Fc1cccc2sc(Nc3nc4c(F)cccc4s3)nc12,-6.3%
15,COc1ccc(OCC(=O)NNC(=O)C(=O)Nc2cc(OC)ccc2OC)cc1,-1.8%
16,Cc1cc2ccccn2c1C(=S)NC(=O)c1ccccc1,2.8% (active)
17,Cc1ccc(/C=N/NC(=O)c2cc3ccccc3cc2O)o1,18.2% (active)
18,O=C1NCC(=O)N2C(c3ccccc3)c3[nH]c4ccccc4c3C[C@@H]12 (stereo partly specified),-28.2%
19,CC(/C=C1\SC(=S)N(c2ccc(C(=O)O)cc2)C1=O)=C\c1ccccc1,-40.7%
20,COc1ccc(C(=O)CC(=O)C(=O)Nc2ccccc2Cl)cc1,10.1% (active)
21,O=[N+]([O-])c1ccc(Nc2ccccc2F)nc1,-20.1%
22,Cc1cccc(NC(=S)c2nc3ccccc3s2)c1,-28.6%
23,O=C(NC(=S)N1CCN(c2ccccc2)CC1)c1ccccc1,-8.7%
24,COc1cccc(-n2nc(C(=O)O)c3ccccc3c2=O)c1,4.7% (active)
25,CCCCNC(=O)N1CCCC(C(=O)c2cc(C)c(OC)c(C)c2)C1 (stereo unspecified),-38%
26,Cc1ccc(/C(O)=C/C(=O)C(=O)NC23CC4CC(CC(C4)C2)C3)cc1,-22.7%

row,SMILES,"signal change vs control minus 3*SD hit threshold (margin above threshold, higher = more increase)"
1,Cc1cc([N+](=O)[O-])ccc1-c1ccc(C2Nc3ccccc3C(=O)N2O)o1 (stereo unspecified),-18.3%
2,C/C(=N\NC(N)=S)c1cccnc1,-29.6%
3,O=C(NC(=S)N1CCc2ccccc21)c1ccccc1Br,48.4% (active)
4,O=C(O)c1ccc(N=NNc2cccc([N+](=O)[O-])c2)cc1,-26.6%
5,NC(=O)c1cccc(N=Cc2cc(Cl)cc(Cl)c2O)c1,-22.3%
6,COc1ccc(C(=O)NNC(=O)C(=O)Nc2ccc(C)cc2)cc1,-5.7%
7,CC1CCC(n2c(=S)[nH]c3ccccc3c2=O)CC1 (stereo unspecified),23.6% (active)
8,O=c1c2cc(Br)ccc2nc(-c2ccccc2)n1O,5.2% (active)
9,CCOC(=O)c1sc2nc(Cc3ccc(Cl)cc3)[nH]c(=S)c2c1C,-19.8%
10,CC(/C=C1\SC(=S)N(NS(=O)(=O)c2ccccc2)C1=O)=C\c1ccccc1,-11.8%
11,Cc1ccc(/C=C/C(=O)c2ccccc(=O)c2O)cc1C,-20.1%
12,CN(C)CCOC(=O)C1(c2ccccc2)CCCC1,-31.9%
13,COc1ccc(C(=O)CC(=O)C(=O)Nc2ccccc2)cc1,-20.3%
14,CCN(CCCn1c(=S)[nH]c2ncccc2c1=O)c1ccccc1,-29.7%
15,O=C(/C=C/c1ccccc1)c1cc(Br)ccc(=O)c1O,-22.9%
16,COc1cccc2sc(Nc3nnc(-c4ccc(F)cc4)o3)nc12,13.1% (active)
17,Cc1nnc(C)n1/N=C/c1cc(Br)cc(Br)c1O,-18.1%
18,Oc1oc(-c2cccc3ccccc23)nc1/C=N/c1nccs1,-19.4%
19,COc1ccccc1C(=O)Nc1ccnn1C1CCN(C(=O)c2ccoc2C)CC1,-41.5%
20,COc1cccc(C(=O)NNC(=O)C(=O)Nc2cccc3ccccc23)c1,11.1% (active)
21,c1ccc(-c2ccc(-c3ccncn3)cc2)cc1,-28.8%
22,COc1ccc(S(=O)(=O)Nc2ccc(Cl)cn2)c(C)c1C,-32.2%
23,Cc1ccc(C(=O)n2c(-c3ccccc3)cnc2SCC(=O)Nc2ccc(C)cc2C)cc1,-8.7%
24,Cc1ccc(S(=O)(=O)NC(=S)NC2CCCCC2)cc1,-13%
25,COc1ccc2nc(/N=C/c3c(C)[nH]n(-c4ccc(C)cc4)c3=O)sc2c1,62.6% (active)
